Test results: PubChem BioAssay (NCATS)
Several values for one entry are separate records, joined by “and”; a condition that tells them apart may be missing. Equal entries are not always repeated. Records with an inconclusive call do not appear. Some compounds were tested as several samples or in several runs, with calls that do not always agree. Activity calls are given as the source filed them. Calls come from the whole dose curve; as a rule, active = well fitted curve in the direction sought with a large enough effect; inconclusive = small, poorly fitted or top-dose-only effect, or another doubt; inactive = no such curve, though single readings can be large; an effect the other way counts as inactive or inconclusive.

What was measured:
[1] = test system: MKL-1; test: qHTS assay to identify novel small-molecules to repurpose for Merkel cell carcinoma treatment (AID 1296009); conditions: MCC and control cell lines, CellTiter-Glo viability, 72 h; series mostly up to 46 µM; note: nearly all actives have a fitted effect of over 60% in size
Method in brief: (§1)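 Cell viability measured by CellTiter-Glo following 72 hr compound treatment at 37 degree celsius, with NPC and MIPE libraries tested in 8- and 11-point concentration series.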

[2] = test system: MKL-2; test: as above; conditions: MCC and control cell lines, CellTiter-Glo viability, 72 h; series mostly up to 46 µM
Method in brief: as §1

[3] = test system: UISO; test: as above; conditions: MCC and control cell lines, CellTiter-Glo viability, 72 h; series mostly up to 46 µM
Method in brief: as §1

[4] = test system: WaGa; test: as above; conditions: MCC and control cell lines, CellTiter-Glo viability, 72 h; series mostly up to 46 µM
Method in brief: as §1

[5] = test system: C33A; test: Primary qHTS to identify gynecologic anti-cancer compounds using libraries of approved drugs and bioactive compounds (AID 1345084); conditions: Gynecologic cancer cell panel viability, ATPlite luminescence, 48 h; series mostly up to 57.5 µM; note: nearly all actives have a fitted effect of over 55% in size
Method in brief: (§2)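 Measured: luminescence after ATPlite addition (15 min, RT). Exposure: 48 h, 37 C, 5% CO2.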

[6] = test system: CASKI; test: as above; conditions: Gynecologic cancer cell panel viability, ATPlite luminescence, 48 h; series mostly up to 57.5 µM
Method in brief: as §2

[7] = test system: Es-2; test: as above; conditions: Gynecologic cancer cell panel viability, ATPlite luminescence, 48 h; series mostly up to 57.5 µM
Method in brief: as §2

[8] = test system: HeLa; test: as above; conditions: Gynecologic cancer cell panel viability, ATPlite luminescence, 48 h; series mostly up to 57.5 µM
Method in brief: as §2

[9] = test system: CAOV3; test: as above; conditions: Gynecologic cancer cell panel viability, ATPlite luminescence, 48 h; series mostly up to 57.5 µM
Method in brief: as §2

[10] = test system: NIH3T3; test: qHTS assay to identify novel small-molecules to repurpose for Merkel cell carcinoma treatment (AID 1296009); conditions: MCC and control cell lines, CellTiter-Glo viability, 72 h; series mostly up to 44.8 µM; note: nearly all actives have a fitted effect of over 60% in size
Method in brief: as §1

Measured: Potency
Potency is the fitted concentration of half-maximal effect.

C[C@@H]1CC(=O)NN=C1c1ccc(NN=C(C#N)C#N)cc1
active: [2] 8.41 µM and 7.5 µM | [3] 21.1 µM
23.7 µM (active) and inactive: [4]
not listed: [9] | [10]
inactive: all other assays above

CN(C)C(=N)N=C(N)N
not listed: [9] | [10]
inactive: all other assays above

COc1ccccc1OCCNCC(O)COc1cccc2[nH]c3ccccc3c12 (configuration not stated)
active: [2] 16.8 µM
not listed: [6] | [10]
inactive: all other assays above

Cc1cnc(C(=O)NCCc2ccc(S(=O)(=O)NC(=O)NC3CCCCC3)cc2)cn1
not listed: [9] | [10]
inactive: all other assays above

Clc1ccc2c(c1)C(N1CCNCC1)=Nc1ccccc1O2
not listed: [9] | [10]
inactive: all other assays above

Nc1ccn([C@H]2CC[C@@H](CO)O2)c(=O)n1
not listed: [9] | [10]
inactive: all other assays above

CN(C)c1nc(N(C)C)nc(N(C)C)n1
not listed: [9] | [10]
inactive: all other assays above

CC(C)(C)C(=O)Oc1ccc(S(=O)(=O)Nc2ccccc2C(=O)NCC(=O)O)cc1
not listed: [9] | [10]
inactive: all other assays above

CS(=O)(=O)Nc1ccc([N+](=O)[O-])cc1Oc1ccccc1
inactive and 14.8 µM (active): [2]
not listed: [9] | [10]
inactive: all other assays above

CN1C2CCC1CC(OC(=O)C(CO)c1ccccc1)C2 (configuration not stated)
inactive: [1] | [2] | [3] | [4]

NC(=O)NO
inactive and 372 nM (active): [2]
inactive and 4.69 µM (active): [3]
not listed: [10]
inactive: all other assays above

Cn1cnc2c1c(=O)[nH]c(=O)n2C
not listed: [9] | [10]
inactive: all other assays above

COc1ccccc1N1CCN(CC(O)COc2cccc3ccccc23)CC1 (configuration not stated)
inactive: [1] | [2] | [3] | [4]
active: [5] 8.91 µM | [9] 12.6 µM | [6] 14.1 µM | [7] 25.1 µM

CC(C)NCC(O)COc1ccc(CCOCC2CC2)cc1 (configuration not stated)
not listed: [9] | [10]
inactive: all other assays above

Cc1ccc(-c2cc(C(F)(F)F)nn2-c2ccc(S(N)(=O)=O)cc2)cc1
not listed: [10]
inactive: all other assays above

COc1nc(C)nc(Cl)c1NC1=NCCN1
not listed: [9] | [10]
inactive: all other assays above

NS(=O)(=O)c1cc2c(cc1Cl)NCNS2(=O)=O
not listed: [10]
inactive: all other assays above

CC1(CN2CCC(n3c(=O)[nH]c4ccccc43)CC2)OCc2ccccc2-n2cccc21 (configuration not stated)
not listed: [10]
inactive: all other assays above

CS(=O)(=O)CCNCc1ccc(-c2ccc3ncnc(Nc4ccc(OCc5cccc(F)c5)c(Cl)c4)c3c2)o1
inactive and 16.8 µM (active): [4]
active: [2] 11.9 µM
not listed: [9] | [10]
inactive: all other assays above

CCCNCC(O)COc1ccccc1C(=O)CCc1ccccc1 (configuration not stated)
not listed: [10]
inactive: all other assays above

CC(C(=O)O)c1cccc(C(=O)c2ccccc2)c1 (configuration not stated)
not listed: [5] | [9]
inactive: all other assays above

O=C1c2c(O)ccc(O)c2C(=O)c2c(NCCNCCO)ccc(NCCNCCO)c21
active: [1] 105 nM and 6 nM | [2] 0.006 µM | [3] 526 nM and 668 nM | [4] 74.3 nM and 4.7 nM | [5] 2.51 µM | [9] 3.16 µM | [6] 2.82 µM | [8] 15.8 µM

O=c1c(O)c(-c2ccc(O)c(O)c2)oc2cc(O)cc(O)c12
active: [8] 15.8 µM
not listed: [10]
inactive: all other assays above

C[C@](N)(Cc1ccc(O)c(O)c1)C(=O)O
not listed: [9] | [10]
inactive: all other assays above

CN1C(C(=O)Nc2ccccn2)=C(O)c2ccccc2S1(=O)=O
inactive and 16.6 µM (active): [4]
inactive and 10.5 µM (active): [1]
not listed: [10]
inactive: all other assays above

CCOC(=O)Nc1ccc(NCc2ccc(F)cc2)nc1N
21.1 µM (active) and inactive: [4]
not listed: [5]
inactive: all other assays above
